# Shiga toxin inh – inhibitors of Shiga toxin in Vero cells | Vero cells, Shiga toxin protein synthesis inhibition reporter | inhibition, % at 38.7 µM | 290,000 tested, 9.2% active | AID 2315; in the data active means inhibition mostly above about 28%, no sharp cut-off; inactive means mostly below about 43%; further: 0% is about no effect
# Giardia FBPA inh – inhibitors of Giardia lamblia fructose-1,6-bisphosphate aldolase; 290,000 tested, 0.71% active; Potency, µM (series often up to 59.6 µM), for the others: at the top dose activity, negative = inhibition, hits mostly inhibitors; purified Giardia FBPA; A8B2U2; further: potency means the concentration at half of the fitted maximal effect; on the % scale 0 is the no-effect control and ±100 the full control effect; nearly all actives have a fitted effect of over 55% in size
#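 Giardia FBPA (40 nM reagent) was preincubated 10 min at RT with compound (up to 57.5 uM final), then substrate plus GAPDH/TPI/NAD/arsenate coupling system with diaphorase/resazurin was added; resorufin fluorescence (525/598 nm) was read after 20 min.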
# Sm TGR block – S. mansoni TGR enzyme inhibition. Q962Y6. purified TGR, DTNB reduction, TNB absorbance 405 nm. Potency, µM (top dose mostly 114 µM), inactives show at the top dose activity change, negative = inhibition, usual class: inhibitors. 360,000 tested, 3% active; further: potency means the concentration at half of the fitted maximal effect; on the % scale 0 is the no-effect control and ±100 the full control effect; nearly all actives have a fitted effect of over 60% in size
#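 Kinetic colorimetric format: TGR-catalysed, NADPH-driven DTNB reduction monitored via TNB absorbance. Enzyme dispensed at 20 nM; compound exposure 15 min at room temperature before reaction start.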
# CHX counter – affects cycloheximide protein synthesis inhibition readout, counter-screen; cell reporter, cycloheximide protein synthesis inhibition counterscreen; max response, %; 300,000 tested, 12% active; in the data active means max response mostly above about 13%, no sharp cut-off; inactive means mostly below about 14%; further: read at 38.3 µM for the half of the compounds with a filed dose; 0% is about no effect
# LmPK inhibitor – blocks Leishmania mexicana pyruvate kinase activity; Potency, µM (highest dose often 57.5 µM), without a hit: at the top dose activity change, negative = inhibition, most hits filed as inhibitors; purified LmPK, Kinase-Glo ATP luminescence, 1 h; 290,000 tested, 0.37% active; further: potency means the concentration at half of the fitted maximal effect; on the % scale 0 is the no-effect control and ±100 the full control effect
# Target sequence (Q27686 whole entry, looked up): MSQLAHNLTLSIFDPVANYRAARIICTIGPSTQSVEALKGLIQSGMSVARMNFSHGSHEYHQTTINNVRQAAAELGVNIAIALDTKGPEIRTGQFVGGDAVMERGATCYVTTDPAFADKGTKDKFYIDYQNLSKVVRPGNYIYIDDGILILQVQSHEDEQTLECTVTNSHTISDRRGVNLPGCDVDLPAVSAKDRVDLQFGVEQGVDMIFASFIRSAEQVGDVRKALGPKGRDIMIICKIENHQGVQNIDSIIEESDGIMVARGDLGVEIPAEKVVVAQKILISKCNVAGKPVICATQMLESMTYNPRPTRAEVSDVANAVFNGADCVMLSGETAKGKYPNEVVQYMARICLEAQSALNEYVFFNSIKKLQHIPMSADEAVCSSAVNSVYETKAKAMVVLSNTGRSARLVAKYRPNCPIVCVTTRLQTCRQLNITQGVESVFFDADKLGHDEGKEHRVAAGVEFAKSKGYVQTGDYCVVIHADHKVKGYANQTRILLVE
#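 Purified LmPK (0.1 nM) converted ADP (0.1 mM) to ATP with PEP (0.5 mM) in imidazole buffer pH 7.2 with KCl and MgCl2, 1 h at room temperature. ATP was read by Kinase-Glo luminescence; data normalized to uninhibited and no-enzyme controls.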
# TbPYK inhibitor – T. brucei pyruvate kinase inhibition; Q57TT1; TbPYK enzyme, Kinase-Glo Plus ATP luminescence, 45 min; Potency, µM (titrated, usually from 76.8 µM), without a hit: at the highest dose activity, negative = inhibition, usual class: inhibitors; 410,000 tested, 0.12% active; AID 624173; further: potency means the concentration at half of the fitted maximal effect; on the % scale 0 is the no-effect control and ±100 the full control effect; nearly all actives have a fitted effect of over 50% in size
#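 Luminescent Kinase-Glo Plus end-point after 45 min room-temperature reaction of T. brucei pyruvate kinase started with 130 uM ADP (final). Buffer TEA 50 mM pH 7.2 with KCl, MgCl2, BSA, Tween-20; titration-based qHTS with fitted concentration-effect curves.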
# Numbers without * were called inactive; ? = inconclusive; . = no result given; [ ] = another dose, or the depositor's remark. The sample as a whole holds a higher share of hits than the screen did. Unless noted, the call rests on the fitted dose curve; in most records, active means well fitted curve in the direction sought with a large enough effect; inconclusive means small, poorly fitted or top-dose-only effect, or another doubt; inactive means no such curve, though single readings can be large; an effect the other way counts as inactive or inconclusive.
SMILES,Shiga toxin inh,Giardia FBPA inh,Sm TGR block,CHX counter,LmPK inhibitor,TbPYK inhibitor
FC(F)(F)c1ccc2c(c1)NCC1CCCN21 (stereo not drawn),40.0,-13.5%,-27.2%,17.2*,-8.0%,1.3%
Cc1cc(C)cc(NC(=O)Cn2c(=O)n(-c3ccc(C)c(C)c3)c(=O)c3oc4ccccc4c32)c1,.,.,4.1%,.,.,-2.3%
C[C@@H]1CN([C@H](C)CO)C(=O)CCCn2nncc2CO[C@@H]1CN(C)S(=O)(=O)c1ccccc1F,.,.,.,.,.,2.2%
Cc1cccc(NS(=O)(=O)c2ccc3c(c2)CCN3C(=O)C2CC2)c1C,.,.,-11.1%,.,.,-8.7%
Cc1cc(-n2c(C)cc(C(=O)COc3cccnc3[N+](=O)[O-])c2C)no1,.,.,?,.,.,-8.0%
Cn1c(SCC(=O)Nc2cc(Cl)cc(Cl)c2)nnc1-c1ccc2nonc2c1,-23.6,-11.7%,17.8µM*,2.3,8.4%,2.5%
C=CCc1cccc2cc(C(=O)NC3CCCCC3)c(=O)oc12,87.9*,0.2%,-5.8%,28.0,2.6%,-2.7%
O=C1C=C(Nc2cccc3cccnc23)c2ccccc2C1=O,-2.5,1.58µM*,31.6µM*,1.2,-1.9%,-9.6%
CCCSc1ncc(Cl)c(C(=O)Nc2ccc(OC)cc2OC)n1,.,.,2.3%,.,.,-7.4%
CCOc1ccc(C(=O)NCC(=O)NCC(c2ccc(OC)cc2)N2CCOCC2)cc1OCC (stereo not drawn),.,.,0.3%,.,.,-0.9%
O=C(c1cc2nc(-c3ccco3)cc(C(F)(F)F)n2n1)N1CCN(Cc2ccccc2)CC1,-15.2,7.1%,50.1µM*,1.5,-0.8%,0.0%
O=C(c1ccc(Br)cc1)N1CCCC(c2nc(-c3cccs3)no2)C1 (stereo not drawn),37.7,1.6%,0.0%,-1.3,5.5%,0.8%
CNCc1cc2ccc(C)cc2[nH]c1=O,-17.5,5.9%,-77.3%,-6.1,1.6%,-25.9%
COc1ccccc1OCCNC(=O)C1CC(=O)N(Cc2ccc(C)cc2)C1 (stereo not drawn),.,.,0.8%,.,.,-5.8%
COc1ccc(C(=O)C(=NNc2ccccc2)c2ccc(OC)cc2)cc1,.,.,.,.,.,0.4%
CC(C)Cn1c(SCc2nc3ccccc3c(=O)[nH]2)nc2ccccc2c1=O,-12.2,2.4%,15.6%,8.7,2.8%,6.2%
CCOC(=O)CSc1nc(C)c2cc(OC)ccc2n1,71.9*,0.2%,9.2%,45.9*,0.1%,0.5%
O=C(Nc1cccc(Cl)c1)c1ccc(Cn2cc(Cl)cn2)cc1,78.8*,-6.9%,11.4%,14.9*,2.1%,-3.2%
Cc1ccc(C(=O)NC(c2ccccc2)C(Cl)Cl)cc1 (stereo not drawn),49.5,-0.7%,-5.0%,15.2*,-3.1%,-7.5%
O=C(c1ccccc1)N1CCN(C(=O)c2nn3c(C(F)(F)F)cc(-c4ccco4)nc3c2Br)CC1,18.1,0.0%,39.8µM*,3.1,1.7%,2.6%
CC1(C(=O)NCc2ccc(F)c(F)c2)Cc2c(-c3ccccc3)ccnc2O1 (stereo not drawn),.,.,.,.,.,2.6%
O=C(c1nnc(-c2ccccc2)o1)C1CC1,97.4*,1.8%,-2.8%,37.0*,-21.8%,1.7%
Cc1nn(-c2ccccc2)c2nc(C(Cl)(Cl)Cl)[nH]c(=O)c12,-14.2,-1.4%,12.6µM*,0.9,8.9%,-5.2%
CCOC(=O)c1sc(N)c(C(=O)OC)c1C,64.2*,0.8%,6.3%,33.1*,-3.1%,5.2%
Oc1[nH]c2ccc(Br)cc2c1N=Nc1ccc(C(F)(F)F)cn1,38.9,-0.1%,1.3%,5.7,0.0%,2.2%
SMILES,Shiga toxin inh,Giardia FBPA inh,Sm TGR block,CHX counter,LmPK inhibitor,TbPYK inhibitor
O=C(c1ccco1)N1CCN(S(=O)(=O)c2ccc(Br)s2)CC1,-4.9,10.5%,11.2µM*,-3.9,2.8%,-26.9%
Cc1ccc(C)c(S(=O)(=O)c2nnn3c2nc(NC2CCCCC2)c2sccc23)c1,.,.,5.4%,.,.,-0.4%
Oc1[nH]c2ccccc2c1N=Nc1ccc(C(F)(F)F)cn1,17.4,-0.4%,-24.3%,17.6*,7.3%,0.9%
CCN(CC)C(=O)C1CCN(Cc2ccc(OCc3ccccc3)cc2)CC1,12.5,-26.2%,-24.8%,-3.6,1.4%,7.8%
COc1ccc(/C=N/Nc2nncc3ccccc23)c(OC)c1,105.8*,1.8%,4.4%,51.0*,-1.5%,-1.2%
O=C(Nc1ccc(-c2nc3ccccc3o2)cc1)c1ccc2c(c1)OCO2,45.8,1.2%,5.2%,20.0,-0.9%,-3.4%
COc1ccc(-c2cc3ccccc3oc2=O)cc1NC(=S)NC(=O)c1ccc2c(c1)OCCO2,115.0*,1.0%,3.8%,63.4*,0.7%,1.6%
CCc1ccccc1NS(=O)(=O)c1ccc(-c2coc(C)n2)cc1,.,.,0.0%,.,.,5.0%
CN(C)c1ncnc2c1C(c1ccccc1)C(C)(C)O2 (stereo not drawn),.,.,.,.,.,-5.7%
Cn1nnnc1Sc1ncnc2scc(-c3ccccc3C(F)(F)F)c12,.,.,3.98µM*,.,.,?
Cc1ccc(OCC(=O)Nc2cccc(C)n2)c(C)c1,76.8*,-0.8%,4.1%,35.8*,-11.3%,-1.8%
Nc1c(-c2ccccc2)cnn1-c1ccc(C(=O)O)cc1,88.0*,0.8%,0.0%,48.3*,-2.9%,0.4%
O=C(/C=C/c1ccc([N+](=O)[O-])cc1)c1ccccc(=O)c1O,.,.,.,.,.,-6.8%
CCOCC(=O)Nc1nc2ccc(S(C)(=O)=O)cc2s1,53.6*,0.7%,43.7%,32.7*,-5.7%,0.7%
COc1ccccc1CN1COc2ccc3c(C)cc(=O)oc3c2C1,.,.,16.0%,.,.,-2.4%
Cc1cc(C(=O)CSc2n[nH]c(N)n2)c(C)n1-c1cc(F)ccc1F,97.7*,5.3%,-2.6%,28.9*,-1.1%,1.6%
Cc1onc(C(=O)Nc2cccc(C(F)(F)F)c2)c1[N+](=O)[O-],21.9,.,-3.7%,26.8*,-0.4%,-6.3%
COc1ccc(C(=O)Nc2cccc3cccnc23)cc1OC,5.3,-6.1%,-4.8%,10.3,5.2%,-5.2%
O=C(CN1C(=O)c2ccc([N+](=O)[O-])cc2C1=O)NC1CCCCCC1,.,.,-8.1%,.,.,0.2%
COP(=O)(OC)C(Nc1ccccn1)c1ccccc1 (stereo not drawn),-9.5,6.3%,0.6%,3.5,-3.0%,-8.3%
O=C(CN1C(=O)c2ccccc2C1=O)NC(Cc1ccccc1)C(=O)O (stereo not drawn),.,.,.,.,.,-5.7%
O=C(N/N=C/c1ccc(O)cc1O)c1ccncc1,14.9,6.8%,-17.0%,2.4,0.4%,4.9%
CCOc1cc(/C=C(/C#N)C(=O)Nc2ccc(O)cc2)cc(Br)c1O,11.8,-9.5%,?,-2.3,5.3%,-3.1%
Nc1nc(CCl)nc(Nc2ccccc2)n1,71.1*,-16.7%,39.8µM*,36.0*,-2.2%,1.6%
O=C(O)c1cccc(-n2cccc2/C=C/[N+](=O)[O-])c1,-8.2,?,4.47µM*,11.8,20.1%,?

# Compound activity: PubChem BioAssay, National Center for Advancing Translational Sciences (NCATS)
